Experimental data as given in paper PMC4336329 (PLoS ONE, 2015).
The campaign covered roughly 310,000 compounds. About 14,000 (4.5%) showed an effect of 50% or more. The effect is printed as a negative number. Shown is part of a subset that was picked to be rich in strong results.

Biological target: human ether-à-go-go-related gene (hERG) potassium channel (human, UniProt Q12809)
Test: primary screen, population patch clamp on CHO cells stably expressing hERG; higher = less effect of the substance
Method: Briefly, Chinese hamster ovary (CHO) cells stably expressing the hERG channel were dislodged from tissue culture flasks and dispensed into PPC plates. […] During the recording, background leak currents were estimated by a 100 ms step to -80 mV from an initial holding potential of -70 mV and subtracted from the subsequent current measurement. The campaign was conducted in two phases using slight differences in recording protocol. In the first phase, the initial voltage pulse used a 100 ms step to -30 mV from a holding potential of -70 mV, a 2 s conditioning step to +25 mV, and a 2 s test step to -30 mV. During the second phase of the screen, the potential during the conditioning step was raised to +45 mV. In both phases of the campaign, a secondary voltage pulse was applied using the same parameters as the second phase initial pulse. The initial and secondary pulses were applied in the absence of compound, and upon application of 1 μM and 10 μM test concentrations. […]
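Note: peak tail current of the secondary pulse compared with the same well before compound.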

Chain of human ether-à-go-go-related gene (hERG) potassium channel (Q12809 whole entry, looked up): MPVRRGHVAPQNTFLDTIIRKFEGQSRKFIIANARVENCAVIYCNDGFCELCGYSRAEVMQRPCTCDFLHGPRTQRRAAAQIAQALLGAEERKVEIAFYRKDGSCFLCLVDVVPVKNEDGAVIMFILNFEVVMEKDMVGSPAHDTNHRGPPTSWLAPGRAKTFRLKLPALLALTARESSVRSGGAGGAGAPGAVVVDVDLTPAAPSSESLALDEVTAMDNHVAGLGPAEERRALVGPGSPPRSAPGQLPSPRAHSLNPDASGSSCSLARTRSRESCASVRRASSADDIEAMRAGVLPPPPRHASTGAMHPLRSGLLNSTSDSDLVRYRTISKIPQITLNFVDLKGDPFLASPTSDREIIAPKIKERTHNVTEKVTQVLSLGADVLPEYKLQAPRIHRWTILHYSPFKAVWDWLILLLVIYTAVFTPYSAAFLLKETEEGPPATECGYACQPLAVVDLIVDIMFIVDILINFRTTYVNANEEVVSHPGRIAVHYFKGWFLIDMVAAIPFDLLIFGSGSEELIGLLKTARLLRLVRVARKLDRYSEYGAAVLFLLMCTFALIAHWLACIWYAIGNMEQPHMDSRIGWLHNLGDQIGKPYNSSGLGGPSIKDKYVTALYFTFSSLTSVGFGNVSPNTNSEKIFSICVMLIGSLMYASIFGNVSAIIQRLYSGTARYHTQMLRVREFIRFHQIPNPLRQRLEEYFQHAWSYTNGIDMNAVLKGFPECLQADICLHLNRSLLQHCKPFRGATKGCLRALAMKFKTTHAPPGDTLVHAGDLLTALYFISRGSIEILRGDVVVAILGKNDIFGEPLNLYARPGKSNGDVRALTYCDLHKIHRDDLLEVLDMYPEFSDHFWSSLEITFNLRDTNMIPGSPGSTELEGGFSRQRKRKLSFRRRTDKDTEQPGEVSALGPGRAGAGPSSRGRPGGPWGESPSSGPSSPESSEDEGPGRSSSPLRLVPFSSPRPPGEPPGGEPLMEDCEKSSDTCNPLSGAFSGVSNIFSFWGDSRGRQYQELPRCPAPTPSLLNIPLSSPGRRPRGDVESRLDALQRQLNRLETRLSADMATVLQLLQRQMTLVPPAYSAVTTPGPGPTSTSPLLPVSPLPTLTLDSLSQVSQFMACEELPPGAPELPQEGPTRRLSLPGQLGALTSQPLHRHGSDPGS

Going from CN1C2CCC1CC(OC(c1ccccc1)c1ccccc1N)C2 (stereo not shown) to CCOc1ccc(-n2c(=O)c3ccccc3c3ccccc3c2=O)cc1, the “hERG current change (%, negative = inhibition) at 10uM” value rises from -68.5% to 17.8%.

Compared with CCOC(=O)C1CCN(C(=O)CNC(=O)c2nn(-c3ccc(OC)cc3)c(=O)c3ccccc23)CC1, CCOC(=O)c1cc2c(=O)n3ccccc3nc2n(CCCOC)c1=NC(=O)c1cccnc1 is lower in “hERG current change (%, negative = inhibition) at 10uM” value: -9.73% for the first, -68% for the second.

First: Cc1ccc(Cl)cc1NC(=O)CC1NCCNC1=O (stereo not shown)
Second: CCC(C)NCCCCOc1ccc(Cl)cc1C.O=C(O)C(=O)O (stereo not shown)
The “hERG current change (%, negative = inhibition) at 10uM” value of the first is higher: 13.6% for the first, -58.6% for the second.

First: COc1ccccc1-c1c(C)nn2c(N3CCOCC3)cc(C)nc12
Second: COc1ccccc1-c1noc(Cn2cc(S(=O)(=O)N3CCCC3)ccc2=O)n1
The “hERG current change (%, negative = inhibition) at 10uM” value of the first is higher: 2.71% for the first, -3.72% for the second.

Going from CCCCOC(=O)CCCc1ccc([N+](=O)[O-])cc1[N+](=O)[O-] to CCOC(=O)CCCNc1ccc([N+](=O)[O-])cc1[N+](=O)[O-], the “hERG current change (%, negative = inhibition) at 10uM” value rises from -52% to -13.3%.

First: C#CCOC(=O)CCCNc1ccc([N+](=O)[O-])cc1[N+](=O)[O-]
Second: CC(C)OC(=O)CCCNc1ccc([N+](=O)[O-])cc1[N+](=O)[O-]
The “hERG current change (%, negative = inhibition) at 10uM” value of the first is lower: -51.1% for the first, -41.4% for the second.

First: CCCCOc1ccc([N+](=O)[O-])cc1C(=O)O
Second: CCCCOC(=O)Nc1nc2ccc([N+](=O)[O-])cc2s1
The “hERG current change (%, negative = inhibition) at 10uM” value of the first is higher: 24.9% for the first, 15.1% for the second.

First: COC(=O)c1c(-c2c(Cl)cccc2Cl)noc1C(=O)NNC(=O)N(C)C
Second: CCC(C)NCCCOc1cc(Cl)ccc1Cl.O=C(O)C(=O)O (stereo not shown)
The “hERG current change (%, negative = inhibition) at 10uM” value of the first is higher: 4.36% for the first, -42.3% for the second.

Compared with S=C(NCc1ccccc1)NCc1cccc(CNC(=S)NCc2ccccc2)c1, COc1cccc(NC(=O)CN(C)C(C)C(=O)Nc2ccc(S(=O)(=O)N3CCOCC3)cc2)c1 (stereo not shown) is lower in “hERG current change (%, negative = inhibition) at 10uM” value: 21.7% for the first, -15.1% for the second.

Compared with CCOCCCn1c(=NC(=O)c2cccnc2)c(C(=O)OCC)cc2c(=O)n3ccccc3nc21, CCOCCCn1c(=NC(C)=O)c(C(=O)OCC)cc2c(=O)n3ccccc3nc21 is higher in “hERG current change (%, negative = inhibition) at 10uM” value: -70.1% for the first, -22.9% for the second.

Compared with CCOC(=O)c1cc2c(=O)n3cccc(C)c3nc2n(CCOC)c1=NC(C)=O, CCOC(=O)c1cc2c(=O)n3cccc(C)c3nc2n(CCCOC)c1=NC(=O)c1cccnc1 is lower in “hERG current change (%, negative = inhibition) at 10uM” value: -16.3% for the first, -78.6% for the second.

Going from CCC1=C(OC(=O)N(CC)CC)N2C(=O)OC(=NCC(=O)OC)[C@]2(C)[C@H]2C1=CC[C@H]1C(=O)NC(=O)[C@H]12 to Cc1cc(OCCOCCNC(C)C)cc(C)c1Cl.O=C(O)C(=O)O, the “hERG current change (%, negative = inhibition) at 10uM” value falls from -15.5% to -47.3%.

First: Cc1onc(COc2ccccc2O)c1Br
Second: CCC(C)NCCOCCOc1ccc(C)cc1Br.O=C(O)C(=O)O (stereo not shown)
The “hERG current change (%, negative = inhibition) at 10uM” value of the first is higher: 11.2% for the first, -41% for the second.

Going from C=CCc1cc(Cl)ccc1OCCCNC(C)C.O=C(O)C(=O)O to C=CCc1cc(Cl)ccc1OCCCNC(C)CC.O=C(O)C(=O)O (stereo not shown), the “hERG current change (%, negative = inhibition) at 10uM” value falls from -40.1% to -55.7%.

Going from C=CCc1cc(Cl)ccc1OCCNCCCOC.O=C(O)C(=O)O to CCC(C)NCCOCCOc1ccc(Cl)cc1Br.O=C(O)C(=O)O (stereo not shown), the “hERG current change (%, negative = inhibition) at 10uM” value falls from -37.9% to -51.1%.

Going from CCC(C)NCCOCCOc1ccc(Br)cc1.O=C(O)C(=O)O (stereo not shown) to CCC(C)NCCOCCOc1cc(C)c(Cl)c(C)c1.O=C(O)C(=O)O (stereo not shown), the “hERG current change (%, negative = inhibition) at 10uM” value falls from -18.1% to -59.2%.

Compared with CC(C)NCCOCCOc1ccc(Cl)cc1Br.O=C(O)C(=O)O, CCC(C)NCCCOc1ccc(Cl)cc1C(C)(C)C.O=C(O)C(=O)O (stereo not shown) is higher in “hERG current change (%, negative = inhibition) at 10uM” value: -32.2% for the first, -8.48% for the second.
